DT40 TDP1 CPT: DT40-hTDP1 cell growth loss with CPT | chicken DT40 Tdp1-/-;hTDP1 cells + 20 nM CPT, ATP luminescence, 48 h | Potency, µM (top dose mostly 46.2 µM), without a hit: at the top dose activity change, negative = growth inhibition, usual class: inhibitors | 12% of 420,000 active | AID 686979; note: potency is the fitted concentration of half-maximal effect; nearly all actives have a fitted effect of over 55% in size
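Cell growth measured by CellTiter-Glo luminescence after a minimum 48 h, 37 C compound exposure with 20 nM CPT in Tdp1-knockout DT40 cells stably expressing hTDP1, seeded 400/well; qHTS titration format.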
IL-1B inflam inh: inhibitors of inflammasome signaling (IL-1 beta secretion). activity change, % at 57.5 µM. AID 743279. 4.7% of 360,000 active. THP-1 LPS/ATP IL-1B secretion, AlphaLISA, 16 h; active compounds read low; in the data active = activity change below about -50%; inconclusive = mostly about -30% to -49%
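Secreted IL-1B measured by AlphaLISA bead assay after 16 h compound exposure of THP-1 cells; compounds (final up to 57.5 uM) added 1 h before LPS (250 ng/mL) and ATP (1.25 mM) stimulation; lower signal means less secretion.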
HT1080 IDH1KD tx: kills HT-1080 cells with IDH1 knockdown | HT-1080 IDH1 knockdown viability, ATP luminescence, 48 h | 2% of 360,000 active | Potency, µM (titrated, usually from 46.1 µM), inactives show top-dose activity, negative = toxicity, actives largely listed as cytotoxic | AID 686971;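 note: potency is the fitted concentration of half-maximal effect; 0% = DMSO wells and -100% = cell-free medium wells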
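After a 2 h attachment period, IDH1KD HT-1080 cells took pin-transferred compound for 48 h at 37 °C; ATP-based luminescence after 10 min room-temperature reagent incubation reported viability.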
HT1080NT lethal: kills 2HG-producing HT-1080-NT fibrosarcoma cells; HT-1080-NT fibrosarcoma viability, CellTiter-Glo ATP luminescence, 48 h; Potency, µM (doses to about 46.1 µM), for inactives: at the highest dose activity, negative = less viability, actives largely listed as cytotoxic; 1.6% of 360,000 active; AID 686970;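 note: NT is the 2HG producing partner of a matched IDH1 knockdown line; potency is the fitted concentration of half-maximal effect; 0% = DMSO-treated cells and -100% = media-only wells without cells; nearly all actives have a fitted effect of over 55% in size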
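Compounds were tested in concentration-response format on HT-1080-NT cells for 48 hours at 37 degrees C. Cell viability came from CellTiter-Glo luminescence; curves were classified by r2, response magnitude and activity.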
DT40 TDP1 no CPT: qHTS for Inhibitors of human tyrosyl-DNA phosphodiesterase 1 (TDP1): qHTS in cells in absence of CPT; DT40 Tdp1-/- hTDP1 cells, no CPT, ATP luminescence, 48 h; Potency, µM (titrated, usually from 46.2 µM), inactives show at the top dose activity change, negative = growth inhibition, usual class: inhibitors; 15% of 420,000 active; note: potency is the fitted concentration of half-maximal effect; nearly all actives have a fitted effect of over 55% in size
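Camptothecin absent (DMSO only). Human TDP1-complemented DT40 knockout cells, 400 cells/well, 37 °C for minimum 48 hr; ATP measured via CellTiter-Glo, 30 min dark incubation, luminescence.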
The depositor's hits bear a star; u = inconclusive; x = no result given; ! = not active in a repeat; [ ] = remark or other dose. In the library only some 19% were active in any assay of this set; here they are far more common. Unless noted, calls come from the whole dose curve; as a rule, active = well fitted curve in the direction sought with a large enough effect; inconclusive = small, poorly fitted or top-dose-only effect, or another doubt; inactive = no such curve, though single readings can be large; an effect the other way counts as inactive or inconclusive. Unless noted, % is set by controls: 0 for no effect and ±100 for the full control effect.

SMILES | DT40 TDP1 CPT | IL-1B inflam inh | HT1080 IDH1KD tx | HT1080NT lethal | DT40 TDP1 no CPT
CCCCCOc1ccc(C)cc1CN(CCCl)CCCl | 16.4µM* | x | u | -22.5% | 16.4µM*
CC1CCCC(C)N1/N=C/c1c[nH]c2ccc(Br)cc12 (centres undefined) | u | -93.3* | u | 20.6µM* | u
O=C(/C=C/c1ccc(F)cc1)NNC(=O)CCN1CCN(Cc2ccccc2)CC1 | -24.5% | -20.3 | -22.0% | 0.5% | u
CC(C)(O)/C=C/C(=O)[C@](C)(O)C1[C@H](O)C[C@@]2(C)C3CC=C4C(C[C@H](O)[C@@H](O)C4(C)C)[C@]3(C)C(=O)C[C@]12C (some centres undefined) | 0.291µM* | -86.7* | 1.3µM* | 1.3µM* | 0.326µM*
c1ccc(SSc2ccccc2)cc1 | 11.6µM* | -100.8* | -17.9% | 5.4% | 11.6µM*
CCOC(=O)CC(SP1(=S)OCC2(CC=CCC2)CO1)C(=O)OCC (centres undefined) | -1.5% | 8.1 | -11.2% | 0.0% | -0.3%
Cc1cc(N(CCCl)CCCl)ccc1/C=N/N=C(\N)c1cnccn1 | 7.31µM* | -55.2* | -12.3% | -2.4% | 11.6µM*
CC1=C2C3OC(=O)[C@H](C)[C@H]3CC[C@@]2(C)C=CC1=O (some centres undefined) | 1.0% | x | x | x | -16.2%
CCOc1ccc(C(=O)N2CCC(c3noc(-c4ccc(S(=O)(=O)N5CCCC5)cc4)n3)CC2)cc1 | u | x | x | x | 16.4µM*
COc1ccc(OC)c(-n2c(O)c(C=NCc3ccc4c(c3)OCO4)c(=O)[nH]c2=O)c1 | 6.0% | -14.3 | -5.0% | -1.3% | -7.8%
COc1ccc(CC(N)c2csc(NC(=O)Nc3ccccc3Oc3ccccc3)n2)cc1 (centres undefined) | u | u | u | 14.6µM* | 16.4µM*
C[C@H](CO)N1C[C@H](C)[C@@H](CN(C)Cc2ccc(Cl)c(Cl)c2)Oc2c(NC(=O)c3ccncc3)cccc2C1=O | 20.6µM* | -5.1 | 0.5% | u | u
COc1cc2cc(c1Cl)N(C)C(=O)CC(OC(=O)C(C)N(C)C(C)=O)C1(C)OC1C(C)C1CC(O)(NC(=O)O1)C(OC)C=CC=C(C)C2 (centres undefined) | 0.0461µM* | 32.2 | u | 0.0041µM* | 0.13µM*
COC(=O)C1=C(c2ccc(F)cc2OCc2ccccc2)C[C@@H]2CC[C@H]1N2C(=O)NCC1CC1 | 7.31µM* | -19.3 | -0.7% | 0.0% | 8.2µM*
CC(C)(C)C(=O)OC[N+](C)(C)CCOC(=O)C(O)(c1ccccc1)C1CCCC1 (centres undefined) | -0.3% | u | 0.3% | -7.8% | -24.3%
CC(NC(=O)Oc1ccccc1)C(c1cccs1)N1CCOCC1 (centres undefined) | -25.4% | -10.9 | 8.2%[9.24 µM] | 8.2% | -16.9%
CCOc1ccc(N2C(=O)NC(=O)/C(=C\c3ccccc3[N+](=O)[O-])C2=O)cc1 | u | -0.8 | 0.4% | -0.5% | u
O=c1c2ccccc2nc(/C=C/c2ccc(F)cc2)n1-c1ccccn1 | u | 7.3 | 15.1% | 35.3% | 18.4µM*
CCC(=O)O[C@](Cc1ccccc1)(c1ccccc1)[C@H](C)CN(C)C | 42.8µM* | x | x | x | 38.2µM*
c1ccc(-c2nn(-c3ccccc3)[n+](-c3ccccc3)n2)cc1 | 0.581µM* | 14.7 | u | -16.1% | 0.411µM*
CN(C)C(=O)C(CCN1CCC(O)(c2ccc(Cl)cc2)CC1)(c1ccccc1)c1ccccc1 | 8.2µM* | -58.6* | 8.2µM* | 18.4µM* | 5.17µM*!
CCC(=O)Nc1cc(C(=O)N2CCC3(CC2)OCCO3)ccc1S(=O)(=O)c1ccc(C)cc1 | 6.8% | 13.0 | -1.3% | 0.9% | -10.5%
O=C(c1cc(C(=O)NCc2ccccc2)c(=O)n(Cc2ccccc2)c1)c1cc(Cl)ccc1O | 7.31µM* | -2.6 | -23.9% | -19.8% | 8.2µM*
O=[N+]([O-])c1cccc2c([As](=O)(O)O)cccc12 | 34.9% | -26.1 | 11.6% | -14.3% | -1.3%
CSc1cc(-c2ccccc2)n(Cc2c(Cl)cccc2Cl)c(=O)c1C#N | 4.61µM* | 0.0 | 7.5% | 15.5% | 3.26µM*
SMILES | DT40 TDP1 CPT | IL-1B inflam inh | HT1080 IDH1KD tx | HT1080NT lethal | DT40 TDP1 no CPT
CN1C2CCC1CC(OC(=O)C1CCC(C(=O)OC3CC4CCC(C3)N4C)(c3ccccc3)c3ccccc31)C2 (centres undefined) | -8.6%[9.04 µM] | x | x | x | -9.7%[9.04 µM]
O=[N+]([O-])c1ccc(S(=O)(=O)N2CCn3cccc3C2c2ccccc2F)cc1 (centres undefined) | u | x | x | x | 16.4µM*
CCOC(=O)[C@]12Cc3cc(Cl)ccc3[C@H]1N(C(C)C)C(=O)c1ccccc12 | 2.59µM* | x | 3.26µM* | 4.61µM* | 3.26µM*
O=[N+]([O-])c1ccc(N2CCOCC2)c2c1no[n+]2[O-] | 0.184µM* | -104.7* | 5.17µM* | 5.17µM* | 0.164µM*
O=C1NCN(c2ccccc2)C12CCN(C(c1cccc3ccccc13)c1nnnn1-c1ccc3c(c1)OCCO3)CC2 (centres undefined) | u | u | -1.6% | 1.6% | u
COc1ccc(C(=O)C(C)(C)NO)cc1 | u | 14.0 | 10.0% | 9.1% | u
CCOC(=O)c1c(-n2c(C)cc(C=C3C(=O)NC(=O)NC3=O)c2C)sc2c1CCCC2 | u | -15.3 | -0.2% | 9.5% | 18.4µM*
O=c1c2ccccc2nc(/C=C/c2ccccc2)n1-c1ccccc1O | -10.8% | x | -28.0% | -23.0% | 23.1µM*
CC(Cc1ccc(OCC(=O)O)cc1)NCC(O)c1cccc(Cl)c1 (centres undefined) | -3.6% | x | x | x | -12.3%
CCn1ccnc1CN1CCCC(C(=O)c2cc(Cl)ccc2OC)C1 (centres undefined) | u | -75.2* | -2.6% | -1.6% | u
C=C1C(O)[C@@H]2O[C@]3(CC[C@H](/C=C/C(C)[C@@H]4CC(C)=CC5(O[C@H](C[C@@](C)(O)C(=O)O)CCC5O)O4)O3)CC[C@H]2O[C@@H]1C(O)CC(C)[C@H]1OC2(CCCCO2)CCC1C (some centres undefined) | 0.164µM* | u | 0.0082µM* | u | 0.146µM*
CCCCn1c(C)c(C(=O)OCC)c2c(CN3CCCC3)c(O)ccc21 | 18.4µM* | -78.6* | -29.8% | u | 11.6µM*
O=C(NN=Cc1ccc2c(c1)CCC2)c1cccc([N+](=O)[O-])c1 | u | -9.3 | -8.1% | 0.6% | u
CC(C(=O)c1c[nH]c2ccccc12)N1CCOCC1 (centres undefined) | -0.6% | 12.4 | -0.6% | -2.0% | -1.6%
CN1[C@@H]2CC[C@H]1CC(O[C@@H](c1ccccc1)c1ccc(Cl)cc1)C2 (some centres undefined) | 2.66µM* | x | x | x | 4.22µM*
O=c1c2ccccc2nc(/C=C/c2ccc(O)cc2)n1-c1ccccc1O | u | u | -18.5% | -9.6% | u
Clc1cccc(C2NCCc3[nH]cnc32)c1 (centres undefined) | -0.9% | 30.5 | 3.8% | 3.3% | -3.7%
